Laboratory results reported in the supplement of paper PMC10849652.
About 7,900 targets were measured; listed, in parts, are those with a hit and a random draw of the rest. About 0.6% of all pairs of compound and target were hits.

Legend:
Experiment in all cases: log2 fold change, soluble protein after heating vs DMSO (PISA); higher = thermal stabilisation; K562 cells, 10 uM, 30 min; active = over 0.2 and 3.5 SD of the protein, either way, in both replicates (recomputed)
[1] = compound: CC1=C(C=C(C=C1)NC(=O)C2=CC(=CC=C2)C(C)(C)C#N)NC3=CC4=C(C=C3)N=CN(C4=O)C
Method in brief: (§1)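 Thermal stability values are relative to control samples and come from duplicates. They are expressed as log2 fold changes. For measurement, K562 cells (2×10^6 cells/mL) received 10 μM compound for 30 min, and aliquots were heated for 3 min over 48°C-58°C, pooled, and extracted at 4°C in PBS with 0.5% NP-40. Soluble protein, the supernatant after 21,000xg for 90 min, was quantified by TMTpro 16plex LC-MS/MS with equalised channel sums.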

[2] = compound: CC1=C(C=C(C=C1)NC(=O)C2=CC(=CC=C2)N(C)C)NC(=O)C3=CC=C(C=C3)O
Method in brief: as §1

[3] = compound: CC1=CC=C(C=C1)SC2=C3C=C(SC3=CN=C2)C(=O)N
Method in brief: as §1

[4] = compound: CC1=NC(=CC=C1)C2=C(N=C(N2)C(C)(C)C)C3=CC4=NC=CN=C4C=C3
Method in brief: as §1

[5] = compound: CCCCN(Cc1ccc(C(=O)NO)cc1)C(=O)Nc1ccccc1 [Nexturastat A]
Method in brief: as §1

[6] = compound: CCCS(=O)(=O)Nc1ccc(F)c(C(=O)c2c[nH]c3ncc(-c4ccc(Cl)cc4)cc23)c1F [vemurafenib]
Method in brief: as §1

[7] = compound: CCCS(=O)(=O)Nc1ccc(F)c(C(=O)c2c[nH]c3ncc(Cl)cc23)c1F
Method in brief: as §1

[8] = compound: CCCc1cc(C)[nH]c(=O)c1CNC(=O)c1cc(-c2ccnc(N3CCN(C)CC3)c2)cc2c1cnn2C(C)C
Method in brief: as §1

[9] = compound: CCN(CC)Cc1ccc2cc(COC(=O)Nc3ccc(C(=O)NO)cc3)ccc2c1 [givinostat]
Method in brief: as §1

[10] = compound: CCN(CCCOc1ccc2c(Nc3cc(CC(=O)Nc4cccc(F)c4)[nH]n3)ncnc2c1)CCOP(=O)(O)O [barasertib]
Method in brief: as §1

UniProt Q14457, sequence (Q14457 whole entry, looked up): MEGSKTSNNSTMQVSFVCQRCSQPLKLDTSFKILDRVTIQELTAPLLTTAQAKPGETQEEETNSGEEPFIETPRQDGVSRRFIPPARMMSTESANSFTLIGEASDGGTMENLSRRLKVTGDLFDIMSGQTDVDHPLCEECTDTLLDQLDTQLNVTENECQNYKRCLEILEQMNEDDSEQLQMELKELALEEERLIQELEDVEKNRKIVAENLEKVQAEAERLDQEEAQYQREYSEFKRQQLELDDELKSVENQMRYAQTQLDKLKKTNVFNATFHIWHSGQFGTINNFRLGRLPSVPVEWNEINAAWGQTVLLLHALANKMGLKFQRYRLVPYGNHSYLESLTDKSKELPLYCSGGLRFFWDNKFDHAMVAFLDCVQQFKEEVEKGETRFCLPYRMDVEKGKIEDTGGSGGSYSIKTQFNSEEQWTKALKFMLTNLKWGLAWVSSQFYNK
UniProt O14727, sequence (O14727 whole entry, looked up): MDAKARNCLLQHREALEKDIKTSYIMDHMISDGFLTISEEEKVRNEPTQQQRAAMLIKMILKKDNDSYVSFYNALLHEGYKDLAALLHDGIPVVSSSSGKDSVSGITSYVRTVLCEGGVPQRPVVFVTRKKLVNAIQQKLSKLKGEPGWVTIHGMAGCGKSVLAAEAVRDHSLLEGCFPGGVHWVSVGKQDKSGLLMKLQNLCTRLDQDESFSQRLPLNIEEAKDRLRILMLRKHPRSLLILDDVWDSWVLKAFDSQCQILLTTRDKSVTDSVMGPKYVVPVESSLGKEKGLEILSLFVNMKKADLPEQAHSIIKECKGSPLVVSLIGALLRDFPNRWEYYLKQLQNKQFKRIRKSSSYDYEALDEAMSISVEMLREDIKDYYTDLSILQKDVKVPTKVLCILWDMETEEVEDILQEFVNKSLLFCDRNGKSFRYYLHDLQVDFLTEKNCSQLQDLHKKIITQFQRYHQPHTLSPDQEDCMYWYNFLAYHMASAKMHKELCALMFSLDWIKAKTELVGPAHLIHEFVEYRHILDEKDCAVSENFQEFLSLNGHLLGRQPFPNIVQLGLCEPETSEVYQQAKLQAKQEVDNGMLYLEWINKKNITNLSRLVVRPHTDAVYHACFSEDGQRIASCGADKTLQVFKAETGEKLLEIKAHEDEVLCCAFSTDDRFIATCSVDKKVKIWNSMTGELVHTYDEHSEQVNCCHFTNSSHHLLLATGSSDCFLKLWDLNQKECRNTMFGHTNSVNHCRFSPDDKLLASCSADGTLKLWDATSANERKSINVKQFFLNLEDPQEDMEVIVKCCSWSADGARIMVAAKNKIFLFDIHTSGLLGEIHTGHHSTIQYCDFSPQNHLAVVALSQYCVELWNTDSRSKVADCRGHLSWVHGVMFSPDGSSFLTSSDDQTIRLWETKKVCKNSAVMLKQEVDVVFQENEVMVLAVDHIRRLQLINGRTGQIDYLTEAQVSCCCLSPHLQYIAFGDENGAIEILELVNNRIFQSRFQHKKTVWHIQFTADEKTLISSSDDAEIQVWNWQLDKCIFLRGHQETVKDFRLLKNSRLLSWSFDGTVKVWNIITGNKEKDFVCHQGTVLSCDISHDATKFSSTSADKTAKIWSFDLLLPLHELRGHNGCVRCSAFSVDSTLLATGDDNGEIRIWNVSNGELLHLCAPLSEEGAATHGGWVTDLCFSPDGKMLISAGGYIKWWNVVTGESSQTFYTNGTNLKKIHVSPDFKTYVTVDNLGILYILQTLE
UniProt Q9Y6E2, sequence (Q9Y6E2 whole entry, looked up): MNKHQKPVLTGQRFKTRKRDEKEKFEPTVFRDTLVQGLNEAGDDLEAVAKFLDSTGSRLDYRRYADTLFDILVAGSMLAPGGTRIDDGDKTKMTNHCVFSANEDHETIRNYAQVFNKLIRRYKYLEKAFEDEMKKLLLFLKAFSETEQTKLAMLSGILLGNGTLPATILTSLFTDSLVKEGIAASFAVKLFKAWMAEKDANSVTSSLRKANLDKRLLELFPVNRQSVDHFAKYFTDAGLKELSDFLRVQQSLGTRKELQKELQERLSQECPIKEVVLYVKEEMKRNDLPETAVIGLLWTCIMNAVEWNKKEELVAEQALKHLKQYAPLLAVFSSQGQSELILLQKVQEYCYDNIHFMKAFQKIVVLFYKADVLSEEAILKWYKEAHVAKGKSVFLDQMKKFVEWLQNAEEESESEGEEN
UniProt P11310, sequence (P11310 whole entry, looked up): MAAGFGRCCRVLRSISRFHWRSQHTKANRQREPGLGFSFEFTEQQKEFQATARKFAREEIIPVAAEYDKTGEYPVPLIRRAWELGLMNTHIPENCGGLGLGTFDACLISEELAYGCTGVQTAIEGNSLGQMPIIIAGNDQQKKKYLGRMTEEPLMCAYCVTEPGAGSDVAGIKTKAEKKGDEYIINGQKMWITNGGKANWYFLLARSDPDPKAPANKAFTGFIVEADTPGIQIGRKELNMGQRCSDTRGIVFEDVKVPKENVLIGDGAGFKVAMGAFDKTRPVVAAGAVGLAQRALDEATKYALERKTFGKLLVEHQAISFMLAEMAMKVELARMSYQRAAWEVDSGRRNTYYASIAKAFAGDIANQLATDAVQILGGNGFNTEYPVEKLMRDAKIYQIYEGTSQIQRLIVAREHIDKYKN
UniProt Q4G176, sequence (Q4G176 whole entry, looked up): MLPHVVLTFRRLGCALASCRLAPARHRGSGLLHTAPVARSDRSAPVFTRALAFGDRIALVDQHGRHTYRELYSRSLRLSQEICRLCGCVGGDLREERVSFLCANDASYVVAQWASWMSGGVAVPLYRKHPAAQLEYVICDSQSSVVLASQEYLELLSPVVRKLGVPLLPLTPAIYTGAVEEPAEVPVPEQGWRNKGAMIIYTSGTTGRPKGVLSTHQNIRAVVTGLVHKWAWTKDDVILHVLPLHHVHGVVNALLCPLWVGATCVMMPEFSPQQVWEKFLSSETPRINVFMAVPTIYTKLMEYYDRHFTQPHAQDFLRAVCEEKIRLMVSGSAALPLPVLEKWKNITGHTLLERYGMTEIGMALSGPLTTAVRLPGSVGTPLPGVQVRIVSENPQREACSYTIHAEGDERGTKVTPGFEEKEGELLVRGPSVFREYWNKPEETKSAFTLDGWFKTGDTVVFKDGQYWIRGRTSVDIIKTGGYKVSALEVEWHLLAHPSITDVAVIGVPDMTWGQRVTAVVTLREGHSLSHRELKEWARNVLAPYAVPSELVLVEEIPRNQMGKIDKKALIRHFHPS
UniProt Q6QNY0, sequence (Q6QNY0 whole entry, looked up): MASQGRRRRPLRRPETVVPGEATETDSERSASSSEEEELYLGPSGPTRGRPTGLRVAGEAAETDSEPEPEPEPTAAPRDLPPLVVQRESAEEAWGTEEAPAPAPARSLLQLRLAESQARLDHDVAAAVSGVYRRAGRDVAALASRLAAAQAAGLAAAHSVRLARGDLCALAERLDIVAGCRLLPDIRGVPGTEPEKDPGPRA
UniProt Q00973, sequence (Q00973 whole entry, looked up): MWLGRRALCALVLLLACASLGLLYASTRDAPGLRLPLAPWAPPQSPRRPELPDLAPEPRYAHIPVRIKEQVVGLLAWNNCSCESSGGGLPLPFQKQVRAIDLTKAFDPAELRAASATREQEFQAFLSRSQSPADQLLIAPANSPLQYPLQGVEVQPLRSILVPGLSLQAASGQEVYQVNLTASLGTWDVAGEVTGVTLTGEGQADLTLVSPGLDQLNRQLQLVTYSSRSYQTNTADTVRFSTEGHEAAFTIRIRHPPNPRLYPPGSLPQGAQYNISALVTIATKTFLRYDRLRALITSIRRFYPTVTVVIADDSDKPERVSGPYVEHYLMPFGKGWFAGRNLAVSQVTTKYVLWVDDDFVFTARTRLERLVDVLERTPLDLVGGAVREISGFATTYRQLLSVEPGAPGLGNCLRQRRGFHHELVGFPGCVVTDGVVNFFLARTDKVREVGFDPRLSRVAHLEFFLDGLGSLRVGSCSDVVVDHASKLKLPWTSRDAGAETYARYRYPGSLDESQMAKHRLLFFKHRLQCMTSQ
UniProt P54886, sequence (P54886 whole entry, looked up): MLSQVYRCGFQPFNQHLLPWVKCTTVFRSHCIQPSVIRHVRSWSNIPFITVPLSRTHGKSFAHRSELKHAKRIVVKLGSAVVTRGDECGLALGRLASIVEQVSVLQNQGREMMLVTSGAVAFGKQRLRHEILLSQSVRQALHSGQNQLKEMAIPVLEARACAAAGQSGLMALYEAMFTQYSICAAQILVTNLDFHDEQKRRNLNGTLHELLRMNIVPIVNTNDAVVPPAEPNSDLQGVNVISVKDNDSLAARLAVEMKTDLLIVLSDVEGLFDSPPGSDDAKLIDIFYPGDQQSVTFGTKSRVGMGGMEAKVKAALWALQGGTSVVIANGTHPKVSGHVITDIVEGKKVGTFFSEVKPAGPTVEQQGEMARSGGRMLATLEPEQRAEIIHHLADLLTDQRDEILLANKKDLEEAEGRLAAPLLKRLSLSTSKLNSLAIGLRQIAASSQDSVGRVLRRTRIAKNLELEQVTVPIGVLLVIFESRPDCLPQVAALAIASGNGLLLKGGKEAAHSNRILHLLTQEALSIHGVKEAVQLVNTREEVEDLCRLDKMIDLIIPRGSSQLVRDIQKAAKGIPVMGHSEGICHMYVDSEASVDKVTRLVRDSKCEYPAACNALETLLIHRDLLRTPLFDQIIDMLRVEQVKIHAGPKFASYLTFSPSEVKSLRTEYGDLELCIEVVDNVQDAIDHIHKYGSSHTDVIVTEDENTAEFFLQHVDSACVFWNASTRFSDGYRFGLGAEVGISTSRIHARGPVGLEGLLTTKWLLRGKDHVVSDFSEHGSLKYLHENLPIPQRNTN
UniProt Q9BTT0, sequence (Q9BTT0 whole entry, looked up): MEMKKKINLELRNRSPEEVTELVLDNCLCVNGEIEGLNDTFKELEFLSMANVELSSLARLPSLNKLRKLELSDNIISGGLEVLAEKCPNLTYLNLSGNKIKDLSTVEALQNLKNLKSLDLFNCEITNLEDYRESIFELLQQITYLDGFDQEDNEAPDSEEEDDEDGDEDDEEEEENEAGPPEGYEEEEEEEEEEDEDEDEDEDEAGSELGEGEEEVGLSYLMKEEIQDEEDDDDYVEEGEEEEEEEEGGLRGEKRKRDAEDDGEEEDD

Row | Target | log2 fold change [1] | log2 fold change [2] | log2 fold change [3] | log2 fold change [4] | log2 fold change [5] | log2 fold change [6] | log2 fold change [7] | log2 fold change [8] | log2 fold change [9] | log2 fold change [10]
1 | BRD8 (UniProt Q9H0E9) | 0.002 (inactive) | 0.026 (inactive) | -0.01 (inactive) | 0.017 (inactive) | -0.098 (inactive) | 0.027 (inactive) | 0.01 (inactive) | 0.002 (inactive) | -0.153 (inactive) | -0.026 (inactive)
2 | APAF1 (UniProt O14727) | 0.023 (inactive) | 0.014 (inactive) | -0.003 (inactive) | -0.125 (inactive) | 0.056 (inactive) | -0.006 (inactive) | -0.068 (inactive) | -0.1 (inactive) | 0.395 (active) | 
3 | ARL6IP6 (UniProt Q8N6S5) | -0.112 (inactive) | -0.038 (inactive) | 0.009 (inactive) | -0.071 (inactive) | 0.106 (inactive) | 0 (inactive) | 0.049 (inactive) | 0.034 (inactive) | 0.099 (inactive) | -0.048 (inactive)
4 | ATP2A3 isoform 2 (UniProt Q93084) | -0.024 (inactive) | -0.001 (inactive) | -0.013 (inactive) | 0.004 (inactive) | 0 (inactive) | -0.004 (inactive) | 0.032 (inactive) | 0.042 (inactive) | -0.01 (inactive) | 0.011 (inactive)
5 | ALDH6A1 (UniProt Q02252) | -0.02 (inactive) | 0.032 (inactive) | -0.039 (inactive) | 0.044 (inactive) | -0.014 (inactive) | 0.025 (inactive) | 0.011 (inactive) | 0.029 (inactive) | -0.017 (inactive) | -0.038 (inactive)
6 | BYSL (UniProt Q13895) | 0.04 (inactive) | -0.042 (inactive) | -0.01 (inactive) | 0.016 (inactive) | 0.14 (inactive) | 0.079 (inactive) | 0.032 (inactive) | -0.024 (inactive) | 0.167 (inactive) | 0.014 (inactive)
7 | ARL6IP4 (UniProt Q66PJ3) | -0.048 (inactive) | 0.016 (inactive) | -0.005 (inactive) | 0 (inactive) | 0.001 (inactive) | -0.07 (inactive) | -0.019 (inactive) | -0.038 (inactive) | 0.005 (inactive) | -0.01 (inactive)
8 | ANP32E (UniProt Q9BTT0) | 0.041 (inactive) | -0.098 (inactive) | 0.091 (inactive) | -0.02 (inactive) | -0.11 (inactive) | 0.091 (inactive) | 0.035 (inactive) | -0.001 (inactive) | 0.112 (inactive) | 0.076 (inactive)
9 | B4GALNT1 (UniProt Q00973) | 0.075 (inactive) | -0.028 (inactive) | -0.109 (inactive) | 0.005 (inactive) | 0.096 (inactive) | -0.172 (inactive) | -0.044 (inactive) | -0.028 (inactive) | -0.123 (inactive) | 0.104 (inactive)
10 | BLOC1S3 (UniProt Q6QNY0) | -0.03 (inactive) | 0.049 (inactive) | 0.046 (inactive) | 0.052 (inactive) | -0.031 (inactive) | -0.049 (inactive) | -0.029 (inactive) | -0.058 (inactive) | -0.016 (inactive) | 0.021 (inactive)
11 | ASNS (UniProt P08243) | 0.008 (inactive) | 0.007 (inactive) | 0.026 (inactive) | 0.025 (inactive) | -0.045 (inactive) | 0.007 (inactive) | 0.013 (inactive) | 0 (inactive) | -0.004 (inactive) | -0.004 (inactive)
12 | ATP6V1F isoform 2 (UniProt Q16864) | -0.139 (inactive) | 0.034 (inactive) | 0.011 (inactive) | 0.06 (inactive) | 0.146 (inactive) | 0.123 (inactive) | -0.055 (inactive) | 0.038 (inactive) | -0.044 (inactive) | 0.072 (inactive)
13 | AURKA (UniProt O14965) | -0.008 (inactive) | -0.041 (inactive) | -0.011 (inactive) | -0.036 (inactive) | 0.096 (inactive) | -0.026 (inactive) | 0.006 (inactive) | 0.01 (inactive) | 0.257 (inactive) | 0.114 (inactive)
14 | ACSF3 (UniProt Q4G176) | -0.002 (inactive) | 0.038 (inactive) | 0.007 (inactive) | 0.023 (inactive) | -0.005 (inactive) | 0.029 (inactive) | 0.003 (inactive) | 0.008 (inactive) | -0.022 (inactive) | 0.051 (inactive)
15 | ARL2BP (UniProt Q9Y2Y0) | 0.154 (inactive) | -0.033 (inactive) | 0.012 (inactive) | 0.281 (inactive) | 0.043 (inactive) | -0.031 (inactive) | 0.071 (inactive) | 0.102 (inactive) | -0.041 (inactive) | 0.079 (inactive)
16 | ALG11 (UniProt Q2TAA5) | 0.006 (inactive) | -0.018 (inactive) | -0.041 (inactive) | 0.013 (inactive) | -0.004 (inactive) | 0.053 (inactive) | 0.019 (inactive) | -0.04 (inactive) | 0 (inactive) | 0.043 (inactive)
17 | ACSM3 (UniProt Q53FZ2) | -0.069 (inactive) | -0.056 (inactive) | 0.019 (inactive) | -0.029 (inactive) | -0.096 (inactive) | 0.033 (inactive) | 0.036 (inactive) | 0.018 (inactive) | 0.039 (inactive) | 0.103 (inactive)
18 | ACADM isoform 2 (UniProt P11310) | -0.018 (inactive) | -0.024 (inactive) | 0.001 (inactive) | 0.017 (inactive) | 0.009 (inactive) | 0.009 (inactive) | -0.015 (inactive) | -0.042 (inactive) | -0.033 (inactive) | 0 (inactive)
19 | ALDH18A1 (UniProt P54886) | -0.179 (inactive) | 0.002 (inactive) | -0.04 (inactive) | 0.101 (inactive) | 0.035 (inactive) | 0.068 (inactive) | 0.057 (inactive) | -0.137 (inactive) | 0.141 (inactive) | 0.214 (inactive)
20 | ACAP2 (UniProt Q15057) | -0.046 (inactive) | 0 (inactive) | -0.038 (inactive) | 0.033 (inactive) | 0 (inactive) | 0.046 (inactive) | 0.057 (inactive) | -0.04 (inactive) | 0.028 (inactive) | 0 (inactive)
21 | ARGLU1 (UniProt Q9NWB6) | 0.046 (inactive) | 0.055 (inactive) | -0.136 (inactive) | -0.044 (inactive) | 0.147 (inactive) | 0.061 (inactive) | -0.045 (inactive) | -0.009 (inactive) | 0.001 (inactive) | -0.075 (inactive)
22 | BECN1 (UniProt Q14457) | -0.04 (inactive) | 0.029 (inactive) | 0 (inactive) | 0.04 (inactive) | 0.015 (inactive) | 0.055 (inactive) | -0.01 (inactive) | -0.024 (inactive) | -0.018 (inactive) | -0.012 (inactive)
23 | ACAD9 (UniProt Q9H845) | -0.022 (inactive) | 0.007 (inactive) | 0.007 (inactive) | -0.001 (inactive) | -0.061 (inactive) | 0.053 (inactive) | -0.019 (inactive) | -0.009 (inactive) | -0.012 (inactive) | -0.011 (inactive)
24 | ANKRD29 (UniProt Q8N6D5) | 0.046 (inactive) | 0.022 (inactive) | 0.027 (inactive) | -0.035 (inactive) | 0.371 (inactive) | -0.064 (inactive) | -0.031 (inactive) | -0.073 (inactive) | 0.247 (inactive) | -0.124 (inactive)
25 | AGRN (UniProt O00468) | -0.089 (inactive) | -0.294 (inactive) | -0.031 (inactive) | 0.014 (inactive) | -0.051 (inactive) | -0.025 (inactive) | -0.072 (inactive) | 0.024 (inactive) | -0.011 (inactive) | 0.011 (inactive)
26 | BZW2 (UniProt Q9Y6E2) | 0.009 (inactive) | -0.007 (inactive) | 0.043 (inactive) | 0.062 (inactive) | -0.034 (inactive) | 0.012 (inactive) | 0.058 (inactive) | -0.025 (inactive) | 0.011 (inactive) | 0.044 (inactive)
27 | ATP13A2 (UniProt Q9NQ11) | 0.017 (inactive) | 0.009 (inactive) | 0.035 (inactive) | 0.055 (inactive) | 0.001 (inactive) | 0.085 (inactive) | -0.037 (inactive) | 0.014 (inactive) | -0.044 (inactive) | -0.052 (inactive)
